In ChEMBL document CHEMBL3433997, “St. Jude Leishmania screening dataset” (2016):

Key:
Type in all cases: functional
[1] = molecular target: Solute carrier family 2, facilitated glucose transporter member 1 (Homo sapiens) (UniProt P11166); test: ST_JUDE_LEISH: Cytotoxicity at 2uM final concentration against transgenic Leishmania Mexicana promastigotes LmGLUT1 that are glucose transport deficient and complemented with the human glucose transporter GLUT1. Activity is measured by DNA content using SYBR green in vitro
[2] = molecular target: Hexose transporter 1 (Plasmodium falciparum) (UniProt O97467); test: ST_JUDE_LEISH: Cytotoxicity at 2uM final concentration against transgenic Leishmania Mexicana promastigotes LmPfHT that are glucose transport deficient and complemented with the Plasmodium falciparum hexose transporter. Activity is measured by DNA content using SYBR green in vitro
[3] = molecular target: Glucose transporter (Leishmania mexicana) (UniProt O61059); test: ST_JUDE_LEISH: Cytotoxicity at 2uM final concentration against transgenic Leishmania Mexicana promastigotes LmGT2 that are glucose transport deficient and complemented with the L. Mexicana glucose transporter 2. Activity is measured by DNA content using SYBR green in vitro

Chain of Solute carrier family 2, facilitated glucose transporter member 1 (Homo sapiens) (P11166 whole entry): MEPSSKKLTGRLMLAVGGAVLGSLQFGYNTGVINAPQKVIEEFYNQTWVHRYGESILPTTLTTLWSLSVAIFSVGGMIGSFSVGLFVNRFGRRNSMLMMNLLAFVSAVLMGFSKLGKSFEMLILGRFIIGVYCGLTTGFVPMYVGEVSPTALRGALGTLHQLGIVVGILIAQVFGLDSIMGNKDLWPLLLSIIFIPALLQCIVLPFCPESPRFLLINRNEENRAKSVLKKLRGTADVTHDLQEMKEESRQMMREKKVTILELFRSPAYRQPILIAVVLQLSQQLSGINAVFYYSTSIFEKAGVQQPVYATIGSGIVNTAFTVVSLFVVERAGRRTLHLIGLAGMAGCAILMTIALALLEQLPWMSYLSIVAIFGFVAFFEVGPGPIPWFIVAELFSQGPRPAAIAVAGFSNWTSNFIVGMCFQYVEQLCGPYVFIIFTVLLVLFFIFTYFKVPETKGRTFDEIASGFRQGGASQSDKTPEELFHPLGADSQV

SMILES	inhibition [1] [%]	inhibition [2] [%]	inhibition [3] [%]
Cc1cnc(C[S+]([O-])c2nc3cc(C(F)(F)F)ccc3[nH]2)cc1OCc1ccccc1 (stereo not drawn)	3.56	4.95	2.76
O=C(/C=C/c1ccc(Cl)c(Cl)c1)NCCCCCN1CCCN(C(=O)Nc2cc(Cl)cc(Cl)c2)CC1	3.31	3.85	6.4
COc1ccc2nccc([C@@H](O)CN3CCC(NCc4nc5cc(F)c(F)cc5[nH]4)CC3)c2c1	0.88	2.26	-0.99
COc1ccc(-c2ccc(NC(=O)c3ccc(C#N)cc3)cc2)cc1CN1CCCC1	1.22	0.11	-3.17
CC(C)CCNCc1ccc(OCc2cccc(COc3ccc(CNCCC(C)C)cc3I)c2)c(I)c1	0.58	-0.4	-0.23
O=C(Nc1ccc(-c2nc3ccccc3[nH]2)cc1)C1CCCN(CC2CC2)C1 (stereo not drawn)	12.9	10.8	4.89
Fc1ccc2[nH]c(-c3cccc(-c4cccc(CNCCN5CCNCC5)c4)c3)nc2c1	2.5	2.3	0.88
Cc1cccc2nc(-c3cccc(-c4ccc(NC(=O)C(C)CN5CCN(C)CC5)cc4)c3)[nH]c12 (stereo not drawn)	1.5	0.53	3.85
COc1cc(Cc2cnc(N)nc2N)cc(OCCCCCCC(=O)O)c1OC	0.12	-0.55	-0.96
COc1ccc(-c2ccc(NC(=O)c3ccc(C#N)cc3)cc2)cc1CN(C)CCO	2.76	0.56	1.59
CCc1nc(N)nc(N)c1-c1ccccc1	2.31	2.67	3.69
CCOC(=O)c1ccc(NC(=O)N[C@@H](Cc2ccccc2)C(=O)NC2CCN(Cc3ccc(O)cc3)C2)cc1 (stereo partly drawn)	-1.09	1.43	-7.4
O=C(c1cc(-c2ccccc2O)on1)N1CCN(C(c2ccccc2)c2ccccc2)CC1	-0.36	-0.36	0.34
N=C(N)NN=Cc1c2ccccc2c(Cl)c2c(Cl)cccc12	24.6	26.2	10.2
Cc1cccc(C(=O)Nc2ccnc(N(C)CCCN(C)Cc3cccc(C#N)c3)c2)c1	5.76	4.86	2.02
NS(=O)(=O)c1cccc(Nc2nccc(-c3cnn4ncccc34)n2)c1	50.6	76.5	64.8
N=C(N)Nc1nc(-c2cccc(NC(=O)Cc3ccccc3)c2)cs1	2.29	4.02	3.44
CCCc1cc(Cc2cnc(N)nc2N)cc2c1OC(C)C2C (stereo not drawn)	8.26	8.61	5.24
FC(F)(F)c1ccc2[nH]c(-c3ccc(-c4cccc(CNCc5cnn(-c6ccccc6)n5)c4)s3)nc2c1	2.87	3.4	2.46
CO/C(=C\C=C\c1cc2cc(Cl)c(Cl)cc2[nH]1)C(=O)NCCCN1CCN(c2cccc(OC)c2)CC1	8.59	8.04	9.1
CC(C)n1ncc2c(C(=O)N3CCCC4CCCCC43)cc(C3CC3)nc21 (stereo not drawn)	5.54	6.45	5.73
CCCc1ccc(-c2csc(NC(=O)c3ccc([N+](=O)[O-])o3)n2)cc1	78.4	77.8	37.8
COc1cccc(C2=CC(C)(C)Oc3cc(OCCN(C)C)ccc32)c1	0.35	-3.47	4.3
Nc1nc(Nc2ccc(Cl)cc2)nc2ccccc12	14	12.4	6.83

SMILES	inhibition [1] [%]	inhibition [2] [%]	inhibition [3] [%]
CS(=O)(=O)c1ccc(CCNCc2ccc(-c3ccc(CN(C(=O)c4ccc(Cl)nc4)C4CCN(Cc5ccccc5)CC4)cc3)nc2)cc1	4.37	3.39	1.67
CC(C)N1CCN(C(CN2CCN(CCCOc3ccc4ccccc4c3)CC2)c2ccc(F)cc2)CC1 (stereo not drawn)	1.8	1.79	-0.76
CCCN(CCC)S(=O)(=O)c1ccc(C(=O)Nc2nc3ccc(-c4cc(=O)[nH]c(Nc5ccccc5Cl)n4)cc3[nH]2)cc1	4.09	5.1	4.26
CCOc1ccc(C(C)NC(=O)Cc2ccccc2F)cc1OCC (stereo not drawn)	3.49	2.75	-0.15
CCc1sc(N2CCN(C)CC2)nc1C(=O)NCCc1ccc(Cl)c(Cl)c1	4.62	3.9	3.6
CC(C)(C)C(Cn1ccnc1)NCc1c[nH]nc1-c1ccc(-c2ccccc2)cc1 (stereo not drawn)	11.2	16.9	11.5
O=C(c1cccs1)N1N=C(c2cccs2)CC1c1cccc([N+](=O)[O-])c1 (stereo not drawn)	8.21	5.4	7.21
C=CC[C@H](NC(=O)c1ccc(NS(=O)(=O)c2ccc3nc(N)[nH]c(=O)c3c2)cc1)C(=O)OCCCC	0.58	0.62	1.67
CCCNCc1ccc(-c2ccc(CN(C(=O)c3nn(-c4ccccc4)nc3C)C3CC3)cc2)nc1	0.19	0.58	0.38
CN(C)CCN1CCN(Cc2ccc(-c3cccc(-c4nc5ccccc5[nH]4)c3)cc2)CC1	-2.11	-0.12	-0.98
Cc1cc(Nc2cccc(Cl)c2)nc2ccc(NC(=O)c3ccc(=O)[nH]c3)cc12	2.59	3.49	3.64
CC(=O)Nc1ccc(C(=O)Nc2cccc(-c3ccc(-c4nc5ccccc5[nH]4)cc3)c2)cn1	4.19	3.31	5.92
CCCCCCCN1CCC(CC(=O)Nc2ccnc3ccc(OC)cc23)CC1	11.3	9.11	6.34
CC(C)CC1(C(=O)OC(C)(C)C)CC(C(=O)OC(C)(C)C)C(c2cccs2)N1C(=O)c1ccc(C(C)(C)C)cc1 (stereo not drawn)	3.89	3.12	2.67
O=c1cc(NCCCNCc2cccc(OC(F)(F)F)c2)[nH]c2ccccc12	2.97	-3.41	4.57
COc1ccc(-c2cnc3ccc(NC4CCC(O)CC4)nn23)cn1 (stereo not drawn)	2.52	0.45	0.93
COc1ccc(CN2CCN(Cc3cc(Cl)ccc3O)CC2CCO)c(C)c1C (stereo not drawn)	-1.12	0.94	0.13
Cc1cccc2nc(-c3cccc(-c4ccc(C(=O)NCCc5ccc(O)c(=O)[nH]5)cc4)c3)[nH]c12	2.16	1.89	2.33
CC1(C)NC(N)=NC(=N)N1OCCCO	-0.7	-0.74	-1.67
CN(C)CCN(C)C(=O)c1cc(-c2ccncc2)c(-c2ccc(Cl)c(O)c2)o1	8.43	8.13	6.77
Cc1ccc(NC(=O)c2ccc(CN3CCCN(CCC(C)C)CC3)cc2)cc1C	14.1	14.9	15.6
CC(C)(C)c1ccc(CN2CCCCC(NC(=O)c3cc(-c4cccc(F)c4)cs3)C2)cc1 (stereo not drawn)	-2.41	-3.63	-0.11
COc1ccc(NC(=O)Nc2ccc(Nc3nc(C)cc(N4CCCC4)n3)cc2)cc1	4.49	3.69	1.68
CN1CCC(N(Cc2ccc(-c3ccc(C(F)(F)F)cc3)nc2)C(=O)Cn2c(CCc3cccc(F)c3F)cc(=O)c3ccccc32)CC1	6.73	6.06	7.68

SMILES	inhibition [1] [%]	inhibition [2] [%]	inhibition [3] [%]
Cc1c(Cl)ccc2sc(N3CCN(C(=O)c4ccc([N+](=O)[O-])o4)CC3)nc12	71.9	57.6	30
Cc1cc(=O)c(C2CCC(c3ccc(Cl)cc3)CC2)c(C)[nH]1 (stereo not drawn)	2.3	2.51	2.37
COc1ccc(S(=O)(=O)N(CC(=O)NN=C(C)c2cccs2)c2cc(C)cc(C)c2)cc1OC	0.78	2.03	-1.17
CN1CCN(C(C(=O)NCc2cc(Cl)cc(Cl)c2)c2ccc(NC(=O)Nc3ccccc3)cc2)CC1 (stereo not drawn)	2.24	1.94	1.21
CN1CCc2ccc(NC(=O)Nc3cccc(C(=O)c4ccccc4)c3)cc2C1	3.19	2.01	1.86
CN(Cc1ccccc1)C1CCCN(c2cc(NC(=O)c3ccc(F)cc3)ccn2)C1 (stereo not drawn)	-0.91	-2.04	0.07
O=C(/C=C/c1ccc(Cl)c(Cl)c1)N1CCC(CCCN2CCC(c3c[nH]c4ccccc34)CC2)CC1	70.7	51.2	-0.32
CN1CCN(CC(O)CNC(=O)Nc2ccc(Cl)cc2)CC1 (stereo not drawn)	5.3	5.03	2.94
CCc1ccc(Cc2cnc3nc(N)nc(N)c3c2C)cc1CC	-1.77	0.71	0.12
CCOC(=O)c1c(CN(CC)CC)n(-c2ccccc2)c2cc(Br)c(O)cc12	2.14	3.81	1.76
COc1cc(Cc2cnc(N)nc2N)cc(OCCCCCCN2C(=O)c3ccccc3C2=O)c1OC	7.29	4.53	5.48
C=CCN1C(=O)C(=Cc2cc(Br)ccc2O)SC1=Nc1ccccc1	8.65	6.8	14.5
Cc1cccc2nc(-c3ccc(-c4ccc(CN5CCN(CCO)CC5)cc4)cc3)[nH]c12	25.5	31.3	17.5
Cc1ccc(NC(=O)Nc2ccc(S(=O)(=O)c3ccc(NC(=O)Nc4ccc(C)c(Cl)c4)cc3)cc2)cc1Cl	0.06	-0.49	1.78
O=C(CCCCCNC(=O)c1ccc(O)c(-c2ccc(Cl)c(Cl)c2)c1)NCCc1ccc(Cl)c(Cl)c1	-0.22	0.09	0.33
O=C(/C=C/c1ccc(Cl)c(Cl)c1)NC1CCC(CN2CCC(Cc3c[nH]c4ccccc34)CC2)CC1 (stereo not drawn)	2.9	3.43	3.79
COc1cc(Cc2cnc(N)nc2N)c2c(c1OC)OC(C)(C)C=C2	4.17	5.13	4.87
O=C(NCc1cccc2ccccc12)[C@@H]1CCCN1C(=O)c1ccc(O)c(-c2ccc(Cl)c(Cl)c2)c1	3.99	2.59	1.99
COc1ccc(S(=O)(=O)N2CCC3(CC2)OCC(=O)NC3c2ccc(Cl)c(Cl)c2)cc1 (stereo not drawn)	2.93	1.47	0.92
O=C(/C=C/c1ccc(Cl)c(Cl)c1)N1CCC(CN2CCC(Cc3cc4ccccc4[nH]3)CC2)CC1	0.17	2.49	0.81
COc1ccc(C(=O)C2CCN(CCCCNC(=O)c3ccc(NC(=O)c4ccc(Cl)cc4)cc3)CC2)c(OC)c1	2.37	2.82	1.53
N#Cc1ccc2c(c1)CN(CCC1CCC(NC(=O)c3cc4cc(OC(F)(F)F)ccc4[nH]3)CC1)CC2 (stereo not drawn)	3.11	2.72	0.85
O=C(C=Cc1ccc(Cl)c(Cl)c1)NCCCCCN1CCCC(CCCNC(=O)C2CC2c2ccccc2)C1 (stereo not drawn)	2.64	0.94	1.66
